Sampled rows, rich in hits. Any-hit rate of the full collection: about 1.6%.
KCNQ2 block = rat KCNQ2 potassium channel inhibitors, primary screen, cell-based, CHO-K1, FluxOR thallium flux, B-score; actives 1.1% (n = 310,000); 20 min; hits give low values; AID 2156, 2009; B-score at 10 µM; Potassium voltage-gated channel subfamily KQT member 2 (Rattus norvegicus), O88943;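 active means fluorescence ratio B-score at most minus 3 library SDs, with starting brightness B-score within 2 library SDs, cut at about -5.5 in these data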
KCNQ2 enhance = potentiators of rat KCNQ2 potassium channel. Potassium voltage-gated channel subfamily KQT member 2 (Rattus norvegicus), O88943. CHO-K1 KCNQ2, FluxOR thallium flux fluorescence; hits give high values. B-score at 10 µM. actives 0.54% (n = 310,000);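 active means fluorescence ratio B-score at least 3 SD of library B-scores, with initial fluorescence B-score within 3 of them, cut at about 5.3 in these data; same plate scores as AID 2156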;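 further: B-score of peak minus minimum over baseline fluorescence ratio after K+ and Tl+ stimulus; positive B-score means potentiation of KCNQ2 with more thallium influx and brighter signal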
KCNQ2 block conf = rat KCNQ2 potassium channel inhibitors, confirmation, cell-based, thallium flux | shares compounds with KCNQ2 block | AID 493025, 2011 | KCNQ2-expressing cells, inhibition; hits give low values | actives 57% (n = 1,000) | activity change, negative = inhibition, % at 10 µM
KCNQ1 spec = human KCNQ1 channel inhibition, counter-screen for KCNQ2 inhibitor project, cell-based, FluxOR thallium flux; KCNQ1-expressing cells, FluxOR thallium flux fluorescence; hits give low values; activity change, negative = inhibition, % at 10 µM; actives 15% (n = 1,000); shares compounds with KCNQ2 block;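 active means activity change at least 3 SD of negative controls below their mean in both duplicate wells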;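 further: CHO cells stably transfected with KCNQ1 and depolarized by potassium stimulus; peak minus minimum fluorescence over baseline after thallium addition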
Target sequence (P51787 whole entry, looked up): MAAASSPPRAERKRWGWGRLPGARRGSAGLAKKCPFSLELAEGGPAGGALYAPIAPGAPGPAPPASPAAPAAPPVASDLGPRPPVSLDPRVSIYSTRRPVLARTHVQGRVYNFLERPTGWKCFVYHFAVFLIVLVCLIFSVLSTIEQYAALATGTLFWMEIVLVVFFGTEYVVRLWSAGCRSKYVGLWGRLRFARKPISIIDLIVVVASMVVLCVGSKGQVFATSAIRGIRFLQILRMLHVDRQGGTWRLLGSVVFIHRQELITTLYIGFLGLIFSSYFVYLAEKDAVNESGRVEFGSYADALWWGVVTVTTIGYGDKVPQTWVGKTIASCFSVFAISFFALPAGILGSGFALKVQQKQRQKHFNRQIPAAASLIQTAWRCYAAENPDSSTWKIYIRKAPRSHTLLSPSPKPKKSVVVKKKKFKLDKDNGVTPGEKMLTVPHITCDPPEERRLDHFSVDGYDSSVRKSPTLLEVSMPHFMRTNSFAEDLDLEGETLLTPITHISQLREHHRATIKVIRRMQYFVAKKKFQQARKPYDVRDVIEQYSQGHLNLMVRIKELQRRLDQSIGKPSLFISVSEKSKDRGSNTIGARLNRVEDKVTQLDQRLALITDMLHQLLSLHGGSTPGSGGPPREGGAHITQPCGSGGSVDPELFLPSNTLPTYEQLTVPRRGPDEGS
CHO parental ctr = thallium flux change in parental CHO cells, counter-screen for KCNQ2 inhibitor project. shares compounds with KCNQ2 block. actives 14% (n = 1,000). activity change, % at 10 µM. hits give low values. AID 493029, 2011
KCNQ2 patch conf = rat KCNQ2 channel inhibitors, confirmation, cell-based, automated patch clamp, single concentration | shares compounds with KCNQ2 block | KCNQ2-expressing cells, automated patch clamp current | calls only at 10 µM | actives 49% (n = 550) | AID 588531, 2011
Each line names hits and unclear results; the compound was inactive in the other large screens (follow-up assays come after a bar, where shown). Unless noted, how the calls were made is not given here.

O=C1CCCN1CC(O)CS(=O)(=O)Cc1ccccc1Cl (centres undefined)	none
Cc1cccc(N(C(=O)CNC(=O)c2cccs2)C(C(=O)NC2CCCC2)c2ccncc2)c1 (centres undefined)	none (no result: KCNQ2 enhance)
COC(=O)C1=C(C)NC(=O)/C1=C\N(C)C	none (no result: KCNQ2 enhance)
O=C(Nc1cc(Sc2nc3ccccc3s2)cc([N+](=O)[O-])c1)c1ccccc1	none (no result: KCNQ2 enhance)
COc1ccc(NC(=O)N/C=C/c2ccccc2)cc1	none
CCCCNCc1cc(Br)c(OCC(=O)NCc2ccccc2)c(OC)c1	none (no result: KCNQ2 enhance)
CC1CN(c2nc3ccccc3nc2C(C#N)C(=O)NCc2ccc3c(c2)OCO3)CC(C)O1 (centres undefined)	KCNQ2 block -5.6
CCOc1ccccc1N1CC(C(=O)Nc2c(C)n(C)n(-c3ccccc3)c2=O)CC1=O (centres undefined)	none (no result: KCNQ2 enhance)
CN1CCN(C2Cc3ccccc3Sc3cc(C(F)(F)F)ccc32)CC1 (centres undefined)	KCNQ2 block -7.38 | KCNQ2 block conf -39.0% | KCNQ1 spec -38.0% | CHO parental ctr -30.0% | KCNQ2 patch conf inactive
CC(=O)c1ccc(NC(=O)NC2CC(=O)N(c3ccc4c(c3)OCCO4)C2)cc1 (centres undefined)	none
COc1ccc2oc(C(=O)OCC(=O)N(Cc3ccccc3)C(C)(C)C)c(C)c2c1	KCNQ2 block -9.4 | KCNQ2 block conf inactive | KCNQ1 spec inactive | CHO parental ctr inactive
CC(C)OC(=O)c1c(-c2ccc(C(C)C)cc2)csc1NC(=O)C1CCCO1 (centres undefined)	KCNQ2 block -7.2 | KCNQ2 block conf -32% | KCNQ1 spec inactive | CHO parental ctr inactive | KCNQ2 patch conf inactive
CC(=O)c1sc(NC(=O)C2CCN(C(=O)c3ccc(F)cc3)CC2)nc1-c1ccccc1	none
CSC(=S)N/N=C(\C)c1ccc(Br)cc1	none
Nc1nc(SCn2nnc3ccccc3c2=O)n[nH]1	none
Cc1ccc(C(=O)Nc2nnc(S(=O)(=O)N3CCC(C)CC3)s2)cc1	none (no result: KCNQ2 enhance)
CCOc1ccc(C(=O)NC(C(=O)NCc2ccccc2OC)C(C)C)cc1 (centres undefined)	none (no result: KCNQ2 enhance)
COC(=O)c1ccccc1N(C)S(=O)(=O)c1cc2c3c(c1)CCC(=O)N3CCC2	none (no result: KCNQ2 enhance)
O=C(COC(=O)C1CCN(c2ccc(C(F)(F)F)cn2)CC1)c1ccccc1Cl	none (no result: KCNQ2 enhance)
Cn1c(-c2ccccc2)cnc1NCc1ccccc1	none (no result: KCNQ2 enhance)
O=C(NCc1ccc2c(c1)OCO2)C1CCCN1C(=O)Nc1ccc(Cl)cc1 (centres undefined)	none
COc1ccc(-c2nnc(SC(C)C(=O)NCc3ccc4c(c3)OCO4)n2Cc2ccco2)cc1 (centres undefined)	KCNQ2 block -8.2
COc1ccc(/C=N/n2c(N)nc(-c3ccccc3)c2-c2ccccc2)cc1	KCNQ2 block -7 | KCNQ2 block conf inactive | KCNQ1 spec inactive | CHO parental ctr inactive
CCOC(=O)c1nn(C23CC4CC(CC(C4)C2)C3)c2c1C(=O)N(c1ccc(C)cc1)C2=O	KCNQ2 block -6.8
Cc1cc(C)c(C#N)c(Sc2nnnn2-c2ccccc2)n1	none (no result: KCNQ2 enhance)
COc1ccc(C(C[N+](=O)[O-])c2c(C)[nH]n(-c3ccccc3)c2=O)cc1 (centres undefined)	KCNQ2 block -7.05 | KCNQ2 block conf -26.0% | KCNQ1 spec inactive | CHO parental ctr inactive | KCNQ2 patch conf inactive
CN(CCOc1ccc(Br)cc1)CC(O)COc1ccc(C#N)cc1 (centres undefined)	none (no result: KCNQ2 enhance)
Cn1nc(C(F)(F)F)c(-c2ccc(Br)cc2)c1NC(=O)CSCC(=O)O	none (no result: KCNQ2 enhance)
COc1ccc(OCC(O)CNC(=O)c2sccc2Cl)cc1 (centres undefined)	none (no result: KCNQ2 enhance)
Cc1cccc(/C=C/c2onc(C)c2S(=O)(=O)N2CCC(C(=O)N3CCC(C)CC3)CC2)c1	none (no result: KCNQ2 enhance)
CCN1/C(=C/c2ccc3ccccc3[n+]2CC)C=Cc2ccccc21	KCNQ2 block -14.6
CCCCn1c(C(C)NC(=O)CC)nc2ccccc21 (centres undefined)	none

Screening results deposited in PubChem BioAssay by Johns Hopkins Ion Channel Center.
